Data as given in PubChem BioAssay (NCI).
Compounds without any hit were thinned out: in the full panel of roughly 83,000, 20% have a hit.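 Treatment: one concentration, 48 hours, 96-well format. Scoring: percent growth, with anything below 10 considered active.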 Active and inactive are the calls of the source.

Assays:
Experiment in all cases: NCI-60 one-dose screen, 48 h (100 = growth as untreated, 0 = no growth, -100 = all killed)
Settings in all cases: 10 µM unless noted
[1] = system: SK-MEL-2 melanoma
[2] = system: EKVX NSCLC
[3] = system: SN12C renal
[4] = system: UO-31 renal
[5] = system: TK-10 renal
[6] = system: ACHN renal
[7] = system: CAKI-1 renal
[8] = system: A498 renal
[9] = system: CCRF-CEM leukemia
[10] = system: MOLT-4 leukemia

Measured: growth

COc1ccc(Cn2cc3c(c2-c2ccccc2)CCc2cnoc2-3)cc1
inactive: [1] 64.6% | [2] 44.1% | [3] 37.3% | [4] 36.5% | [5] 91.9% | [6] 46.6% | [7] 34% | [8] 33.3% | [10] 25.5%
active: [9] 8.41%

CN1CCN(CC(=O)Nc2ccc3ncnc(Nc4ccc(Oc5cccc(C(F)(F)F)c5)c(Cl)c4)c3c2)CC1
active: [1] -15.5% | [6] -63.2% | [7] -18.7% | [9] 6.92% | [10] -7.18%
inactive: [2] 31.1% | [3] 51.3% | [4] 21.7% | [5] 41.6% | [8] 36.3%

CN(C)CCN1C(=O)c2cccc3c(/C=C/CN4C(=O)c5cccc6cccc(c56)C4=O)ccc(c23)C1=O
active: [9] -44.1%
inactive: [1] 104% | [2] 109% | [3] 79.9% | [4] 72% | [5] 121% | [6] 72.7% | [7] 91% | [8] 81.4% | [10] 34.3%

CCn1c(-c2cc3c([nH]c4ccccc43)c(-c3cccc(O)c3)n2)n[nH]c1=S
active: [1] -22.2% | [5] 9.38%
inactive: [2] 56.9% | [3] 63.6% | [4] 47.3% | [6] 61.1% | [7] 47.9% | [8] 35% | [9] 28% | [10] 25.6%

COc1cc(/C=C/C(=O)c2ccc(-n3cc(CN4CCN(c5cc6c(cc5F)c(=O)c(C(=O)O)cn6C5CC5)CC4)nn3)cc2)ccc1O
inactive: [1] 93% | [2] 85% | [3] 37.6% | [4] 52.6% | [5] 84.9% | [6] 77.7% | [7] 52.5% | [8] 70.8% | [9] 29.9% | [10] 68.2%

CNC(=O)c1cc(Oc2ccc3c(c2)sc2nc(-c4ccc(OC)cc4)cn23)ccn1
inactive: [1] 44.2% | [2] 52.7% | [3] 69.7% | [4] 52.2% | [5] 21.1% | [6] 83.8% | [7] 85.5% | [8] 16.9% | [9] 66.9% | [10] 76.6%

COc1ccc(Cn2cc(C(=O)N=Nc3c(O)[nH]c4c(C)cccc34)nn2)cc1
inactive: [1] 91.9% | [2] 107% | [3] 62.1% | [4] 14.9% | [5] 56.1% | [6] 38.2% | [7] 77.1% | [8] 101% | [9] 82.8% | [10] 83.5%

Cc1ccc(Cl)cc1NC(=O)c1sc2nc3c(cc2c1N)C(=O)CCC3
inactive: [1] 64.5% | [2] 75.3% | [3] 80.6% | [4] 83.4% | [5] 96.6% | [6] 55.9% | [7] 41.4% | [8] 51.2% | [9] 49.2% | [10] 84.9%

CCN1CCN(CC(=O)Nc2nc3ccc(NCc4ccc(F)cc4)cc3s2)CC1
inactive: [1] 106% | [2] 86.6% | [3] 88.5% | [4] 75.6% | [5] 105% | [6] 94.7% | [7] 89.9% | [8] 95.2% | [9] 87% | [10] 84.8%

CNC1=C([N+](=O)[O-])C(c2ccc(OC)cc2)C(C#N)=C(c2cccs2)O1 (stereo not given)
inactive: [1] 119% | [2] 104% | [3] 105% | [4] 80.6% | [5] 124% | [6] 109% | [7] 94.2% | [8] 117% | [9] 108% | [10] 101%

O=c1ccc(=O)n(-c2nc(-c3ccc([N+](=O)[O-])cc3)cs2)[nH]1
inactive: [1] 108% | [2] 101% | [3] 101% | [4] 82.4% | [5] 107% | [6] 102% | [7] 101% | [8] 87.9% | [9] 99.4% | [10] 86.5%

COc1ccc(/C(C)=C(\c2ccc(Cl)cc2)c2ccc(OCCN3CCCCC3)cc2)cc1
inactive: [1] 56.2% | [2] 69.1% | [3] 69.2% | [4] 48.1% | [5] 95.7% | [6] 77.3% | [7] 37.2% | [8] 86.8% | [9] 37.5% | [10] 41.6%

CC(=O)c1sc2sc(C(C)=O)c(C)c2c1C
inactive: [1] 107% | [2] 42.8% | [3] 98% | [4] 88.4% | [5] 74.9% | [6] 98.9% | [7] 86.4% | [9] 63.6% | [10] 85.5%
active: [8] -82.4%

N#C/C(=C\c1cn(Cc2ccccc2)c2ccccc12)C(=O)Nc1ncc(Cc2ccccc2Cl)s1
active: [4] -34.3% | [5] 6.29% | [6] -58.4% | [7] -11.4% | [8] -13.3%
inactive: [1] 35.9% | [2] 28.7% | [3] 18.1% | [9] 37% | [10] 61%

Nc1nc(N)c2c(n1)NC(c1cccc(Nc3ccnc4cc(C(F)(F)F)ccc34)c1)CC(c1ccc(Br)cc1)=N2 (stereo not given)
active: [10] 9.24%
inactive: [1] 52.4% | [2] 51.5% | [3] 63% | [4] 62.2% | [5] 96.8% | [6] 82% | [7] 48.6% | [8] 77.1% | [9] 17%

Cc1cccc(Oc2ccc(Nc3ncnc4ccc(NC(=O)CN5CCN(C)CC5)cc34)cc2Cl)c1
active: [1] -70.7% | [6] -7.41% | [8] 5.9% | [9] 4.6% | [10] 3.77%
inactive: [2] 25.1% | [3] 46.4% | [4] 22.2% | [5] 18.8% | [7] 12.9%

CC(=O)ON1CCCC(P(=O)(OCCSC(=O)C(C)(C)C)OCCSC(=O)C(C)(C)C)C1=O (stereo not given)
inactive: [1] 50.6% | [2] 22.8% | [5] 27.2% | [6] 20.1% | [7] 24% | [10] 15.5%
active: [3] 3.59% | [4] -0.776% | [8] -8.82% | [9] -6.31%

O=C(Cc1ccc(/C=C/C(=O)c2ncc[nH]2)cc1)Nc1cc(C(F)(F)F)cc(C(F)(F)F)c1
inactive: [1] 110% | [2] 108% | [3] 94.9% | [4] 62.9% | [5] 115% | [6] 105% | [7] 78.5% | [8] 94.3% | [9] 92.9% | [10] 67.7%

N=c1c(S(=O)(=O)c2ccccc2)cc2c(=O)n3ccccc3nc2n1CC1CCCO1 (stereo not given)
inactive: [1] 112% | [2] 107% | [3] 96.8% | [4] 56.4% | [5] 114% | [6] 103% | [7] 85.2% | [8] 84.1% | [9] 109% | [10] 102%

CN1CCN(CCOc2ccc(-c3cnc4c(-c5cccc(F)c5F)cnn4c3)cc2)CC1
inactive: [1] 99.9% | [2] 78.6% | [3] 90.3% | [4] 80.8% | [8] 95.4% | [10] 80.5%
active: [5] -64.2% | [6] -22.7% | [7] -8.23% | [9] -13.3%

COc1ccc(/C=C/C(=O)c2cc3c(N)c(C(=O)Nc4cccc(Cl)c4C)sc3nc2C)cc1
inactive: [1] 51.6% | [2] 44.5% | [4] 22.9% | [5] 28.7% | [6] 17.7% | [7] 13.2% | [9] 10.9% | [10] 19%
active: [3] 4.97% | [8] 4.47%

O=C(Nc1ncccc1OCc1ccccc1)NC1CCCCCC1
inactive: [1] 91.9% | [2] 88.2% | [3] 78.6% | [4] 85.1% | [5] 94% | [6] 93.4% | [7] 86.7% | [8] 101% | [9] 77.5% | [10] 78.7%
